# High-throughput results from PubChem BioAssay.
# HSF-1 act: increases HSF-1 driven luciferase reporter signal; activation, % at 9 µM; 1.7% of 300,000 active; NIH3T3-HGL HSF-1 luciferase reporter, MG132, 8 h; 100% = twice DMSO control signal;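 active means mean replicate activation of at least 50% with a set share of replicates each reaching 50%; inconclusive means only one of those two conditions met; inactive means mean below 50% and too few replicates reaching it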;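 further: 0% = median of the neutral control wells and 100% = twice that signal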
# HSP90 inh: inhibitors of HSP90 luciferase refolding in rabbit reticulocyte lysate; AID 1789; 0.91% of 290,000 active; inhibition, % at 5.6 µM; luciferase refolding luminescence, 3 h;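 active means inhibition above the screen-wide mean plus 3 SD, computed separately per campaign, cut at about 16% in these data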;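 further: 0% = DMSO wells and 100% = 60 µM geldanamycin wells; inhibitors lower the luminescence because luciferase stays unfolded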
# HSF1 inhib: HSF1 inhibition; NIH3T3-HGL HSE-luciferase, MG132-induced, luminescence 8 h; stronger effect = lower value; activity change, negative = inhibition, % at 7.5 µM (by protocol); 0.77% of 300,000 active;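 active means more than half of replicate wells show activity change below -50%, luminescence cut by over half; inconclusive means some wells, but at most half, below -50%; inactive means no replicate well below -50%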;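 further: luciferase reports HSF-1 transcriptional activity via heat shock element; 0% = median of DMSO wells and -100% = zero luminescence signal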
# HIF act: HIF pathway transcriptional activation; 0.32% of 300,000 active; AID 1910; U2OS HRE-luciferase reporter, luminescence; normalized: DMSO 0%, desferrioxamine 100%; activation, % at 7.5 µM (by protocol);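 active means mean activation of at least 10% of the iron chelator positive control signal, with at least half of replicates also reaching 10%; inconclusive means mean and replicate majority disagree about reaching 10%; inactive means mean and most replicates under 10%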
# ARNT TACC3 PPI: disruptors of human ARNT/TACC3 interaction; AlphaScreen His-ARNT PAS-B/GST-TACC3 binding, luminescence; TACC3 fragment carries E629A point mutation; inhibition, % at 9.99 µM; 0.66% of 390,000 active; AID 623870;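 active means mean inhibition of replicates at least 50% and at least half of replicates each reaching 50%; inconclusive means half or more replicates reach 50% but mean below 50%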;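 further: 0% = complete ARNT plus TACC3 wells and 100% = ARNT alone without TACC3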
# * marks the source's active call; other numbers are inactive results; ? = inconclusive; . = not tested or not shown; + = active, no number. This is a sample that favours compounds with a hit; in the whole collection about 3.1% have one here.
SMILES,HSF-1 act,HSP90 inh,HSF1 inhib,HIF act,ARNT TACC3 PPI
O=C(CC1SC(=NCCc2ccccc2)N(/N=C/c2cccs2)C1=O)Nc1ccc(Cl)cc1 (configuration not stated),69*,-6,36,1,1
C[C@H](O)C#Cc1ccc2c(c1)O[C@@H](CN(C)C(=O)Cc1ccccn1)[C@H](C)CN([C@@H](C)CO)S2(=O)=O,.,.,.,.,4
CN(Cc1cccs1)C(=O)CSc1nc(N)cc(N)n1,3,-1,8,39*,-2
CN(CC(=O)Nc1cccc(F)c1)CC(=O)Nc1cccc(S(N)(=O)=O)c1,-80,1,-72*,0,-4
COc1cc(C2C(C#N)=C(N)OC3=C2C(=O)CCC3)c([N+](=O)[O-])cc1OC (configuration not stated),-83,2,-77*,0,13
O=C(N/N=C/c1cc([N+](=O)[O-])ccc1Cl)c1cc(-c2ccccc2)nc2ccccc12,9,-1,3,0,-25
COc1ccc2nc(SC)c(C#N)cc2c1,143*,1,96,0,2
Cc1ccc(-n2c(C)cc(C(=O)CSc3nncs3)c2C)cc1,67*,1,39,2,10
Cc1cc(C)n(-c2ccc3cccc(NS(C)(=O)=O)c3n2)n1,-19,-4,-4,52*,-2
CCCC(c1nnnn1CC(=O)OCC)N(Cc1cc2c(C)cc(C)cc2[nH]c1=O)C1CCCC1 (configuration not stated),92*,0,66,-1,-5
COCC(C)NC(=O)c1noc2c1CCc1cc(OC)ccc1-2 (configuration not stated),71*,3,49,6,-3
O=C(CNC(=O)c1cccnc1)N/N=C/c1ccc(O)cc1O,11,-8,-11,-24,80*
CCOc1ccc(NC(=O)C(C)SC(N)=O)cc1 (configuration not stated),-70,-1,-60*,0,6
O=C(Nc1ccc2sccc2c1)c1ccc(Cl)s1,72*,-4,34,.,-8
Cc1noc(C)c1NC(=O)Nc1ccc2c(c1)C(=O)N([C@@H](C)CO)C[C@@H](C)[C@H](CN(C)CC1CCCCC1)O2,.,.,.,.,-5
O=C(O)COc1ccc(/C=N/NC(=O)COc2nsnc2N2CCOCC2)cc1,-5,-1,3,0,-8
C[C@H](CO)N1C[C@H](C)[C@H](CN(C)CC2CCCCC2)OCCCC[C@H](C)Oc2ccc(NC(=O)NC3CCCCC3)cc2C1=O,.,.,.,.,1
COc1ccc(C2=CC(=O)N(Nc3ccccc3)C2=O)cc1,72*,7,47,0,.
COc1ccc(C2=NN(C(=O)CN3CCCCC3)C(c3ccc(OC)cc3)C2)cc1 (configuration not stated),17,4,7,0,-4
O=C(CSc1nc2ccccc2[nH]1)NCc1ccc2c(c1)OCO2,.,-2,.,.,-22
CC(C)COc1ccc(C(=O)OCCN2CCCCC2)cc1,6,0,8,-2,+
O=C1c2cccc3cccc(c23)C(=O)N1CCN1CCN(CC(O)COCc2ccc(Cl)cc2)CC1 (configuration not stated),73*,-1,40,0,7
NC1=NC(=O)/C(=C/c2cn(Cc3ccccc3)c3ccccc23)S1,60*,4,12,-34,13
CCOc1ccc(C2=Nc3ccc(Br)cc3C(c3ccc(N4CCOCC4)cc3)=NN2)cc1,58*,1,17,3,-5
C[C@H]1CN([C@@H](C)CO)C(=O)c2cc(NS(=O)(=O)c3cn(C)cn3)ccc2O[C@@H]1CN(C)Cc1ccccc1,.,.,.,.,0
SMILES,HSF-1 act,HSP90 inh,HSF1 inhib,HIF act,ARNT TACC3 PPI
O=S(=O)(c1ccc(Cl)c(NC(=S)N/N=C/c2ccc(O)cc2)c1)N1CCOCC1,56*,-3,13,0,19
COCCNc1nc(-c2cc3ccccc3o2)cs1,56*,7,14,1,2
COCC(=O)Nc1ccc2c(c1)OC[C@@H](C)N(CCc1ccccc1)C[C@@H](C)[C@H](OC)CN(C)C2=O,.,.,.,.,-4
Cc1cc2oc(=O)cc(COC(=O)c3n[nH]c4ccccc34)c2cc1C,51*,0,26,3,25
O=C(/C=C/c1ccccc1Cl)Nc1cccnc1,58*,6,28,1,5
NC(=S)N=Nc1c(O)cc(O)c2[nH]c(=O)ccc12,.,.,.,.,64*
C[C@@H]1CN([C@H](C)CO)C(=O)c2cc(C3=CCCC3)cnc2O[C@H]1CN(C)C(=O)C1CCOCC1,.,.,.,.,0
CN1CCN(C(=O)C[C@H]2CC[C@@H]3[C@H](COC[C@@H](O)CN3Cc3cccc(F)c3)O2)CC1,.,.,.,.,-3
Cc1cc(C(=O)Nc2cccc(C(=O)O)c2)c(C)o1,7,5,4,1,0
CCC(=O)N1CCN(c2ccc(NC(=O)c3ccc4ccccc4c3)cc2)CC1,66*,-3,28,3,.
Cc1ccccc1-c1cnc2c(c1)C(=O)N([C@@H](C)CO)C[C@H](C)[C@H](CN(C)Cc1cccnc1)O2,.,.,.,.,-5
Cc1ccc(C(C(=O)NCC2CCCO2)N(C(=O)c2snc(C(N)=O)c2N)c2ccc3c(c2)OCCO3)cc1 (configuration not stated),-4,7,-4,1,0
CCN(C(C)=O)c1cnc(C=NNC(N)=S)c2ccccc12,.,.,.,.,86*
CCn1ncc(C2=NOC(C(=O)Nc3ccc(C)cc3)C2)c1C (configuration not stated),-6,-1,0,0,-13
O=[N+]([O-])c1ccccc1-c1cc(-c2cc(Cl)ccc2O)n[nH]1,21,1,33,0,11
O=C(OCn1ncc(Cl)c(Cl)c1=O)c1ccc(C(F)(F)F)cc1,27,-1,9,0,0
O=C(Nc1cccc(F)c1)N1C[C@H]2[C@@H](c3ccccc31)[C@H](CO)N2C(=O)Cc1ccccc1,.,.,.,.,-22
Cc1nc(NC(=O)/C=C/c2ccc(Cl)cc2Cl)sc1C(=O)N(C)C,-81,-1,-76*,0,-1
CNC[C@H]1Oc2ncc(C#CC3CCCCC3)cc2C(=O)N([C@@H](C)CO)C[C@H]1C,.,.,.,.,9
COc1cccc(C(=O)N2CCN(c3ncccn3)CC2)c1,6,-2,5,0,-1
Clc1ccc(-n2nnc(-c3cccnc3Cl)n2)cn1,41,3,15,4,5
CO[C@@H]1CN(C)C(=O)c2cc(NC(C)=O)ccc2OC[C@H](C)N(Cc2cccc(F)c2)C[C@@H]1C,.,.,.,.,7
CC1CCCCN1S(=O)(=O)c1ccc(C(=O)Nc2nnc(C3CC3)o2)cc1 (configuration not stated),-1,2,6,0,46*
C[C@@H]1CN([C@H](C)CO)C(=O)c2cc(NC(=O)Cc3ccccc3)ccc2O[C@@H](C)CCCCO[C@H]1CN(C)S(=O)(=O)c1ccc(Cl)cc1,.,.,.,.,13
CC(Sc1nc(-c2ccccc2)cc(C(F)(F)F)n1)C(=O)Nc1sc2c(c1C(N)=O)CCC2 (configuration not stated),-6,-4,5,0,-7
COc1ccc(NC(=S)c2ccc(N(C)C)cc2)cc1,?,-6,15,36*,-6
O=C(Nc1ccc2oc(-c3ccccc3)nc2c1)c1ccco1,86*,0,35,1,-8
C[C@@H]1CN([C@@H](C)CO)C(=O)c2cc(NS(C)(=O)=O)ccc2O[C@@H](C)CCCCO[C@H]1CN(C)C,.,.,.,.,-15
O=C(NCc1ccccc1)C(c1cccnc1)N(Cc1ccco1)C(=O)c1ccccn1 (configuration not stated),-7,-1,-9,-1,-2
